Composite z-score and z-score data for five compounds are collected here from PubChem BioAssay.

Test [1] in a line: anti-His antibody binders, primary screen, artefact control for SMM control protein annotation, biochemical, small-molecule microarray, 635 nm fluorescence (AID 1128).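 Also: score merges feature fluorescence with signal-to-noise for each printed compound spot.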 Conditions: anti-His Alexa647 antibody binding, higher = more signal.
The subject of test [2] is Human papillomavirus type 1a E7 protein (residues 1-88). Description: HPV1a E7 small-molecule binders, primary screen, biochemical, small-molecule microarray, residues 1-88, 635 nm (AID 1129). The following applies: small-molecule microarray binding, fluorescence 635 nm; higher = more signal.
Test [3] addresses Focal adhesion kinase 1 (Homo sapiens) (UniProt Q05397). Description: small-molecule microarray binders of FAK, primary screen, biochemical, 635/667 nm fluorescence, BSA, DTT (AID 1130).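 Also: composite of spot emission at 667 nm and signal to noise over triplicate slides.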 Conditions: PTK2 binding, 635 nm fluorescence, higher = more signal.
For test [4], the system named is Fibrinogen (Alexa647-labelled). Kind of test: fibrinogen binders on compound microarrays, profiling panel, artefact control for SMM control-protein annotation, biochemical, small-molecule microarray, 635/667 nm fluorescence (AID 1131).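 Also: z-score merges 667 nm fluorescence with per-spot signal-to-noise over triplicate slides.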 The following applies: fibrinogen-A647 binding fluorescence, higher = more signal.
In test [5] the target is Follistatin (Homo sapiens) (UniProt P19883). Description: follistatin binders on small-molecule microarrays, primary screen, biochemical, small-molecule microarray, 635/667 nm fluorescence (AID 1132). Conditions: FST binding, 635 nm fluorescence, higher = more signal.
In test [6] the target is Fibroblast growth factor 2 (Homo sapiens) (UniProt P09038). Description: FGF2 binders on small-molecule microarrays, primary screen, biochemical, small-molecule microarray, 635/667 nm fluorescence (AID 1133). The following applies: small-molecule microarray binding, FGF2, fluorescence 635/667; higher = more signal.
Test [7] is described as follows: mitochondrial membrane potential change in A549 cells, profiling panel, cell-based, JC-1 fluorescence, basal, 24 h, 100 nL (AID 1138).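 Also: A549 lung adenocarcinoma cells under basal conditions with no added stimulus; test concentration not given here.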 Conditions: higher = more signal.
A further test deals with Lefty1. Kind of test: Lefty1 binders on small-molecule microarrays, primary screen, biochemical, small-molecule microarray, 635/667 nm fluorescence (AID 1139). Conditions: small-molecule microarray binding, fluorescence 635/667; higher = more signal.
Test [8] concerns wheat germ agglutinin (Triticum aestivum), Alexa647-labelled. Kind of test: wheat germ agglutinin binders on compound microarrays, profiling panel, artefact control for SMM control-protein annotation, biochemical, small-molecule microarray, 635/667 nm fluorescence (AID 1140).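 Also: score merges 667 nm feature emission with signal to noise over triplicate slides.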 The following applies: WGA-A647 binding, 635 nm fluorescence, higher = more signal.
Test [9] has as its target Luciferin 4-monooxygenase (Photinus pyralis) (UniProt P08659). Description: firefly luciferase enzyme inhibitors, primary screen, biochemical, luminescence, purified enzyme, 2006 set (AID 1141).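 Also: cell-free assay with purified firefly luciferase at 100 ng per well in PBS; test concentration not given here.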 The following applies: SteadyGlo luminescence, 30 min, higher = more signal, called active from +8 up or from −8 down.
The test system of test [10] is Wnt5a (protein binding on small-molecule microarray). Description: Wnt5a binders on small-molecule microarray, primary screen, biophysical, 635/667 nm fluorescence (AID 1142).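 Also: fluorescence read at 667 nm with signal to noise per printed feature.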 The following applies: 635 nm fluorescence, higher = more signal.
Test [11] is described as follows: cell viability in Huh7 cells, primary screen, cytotoxicity control for HCV replication inhibitor project, CellTiter-Glo luminescence, basal, 48 h (AID 1143).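 Also: Huh7 hepatoma cells carrying a hepatitis C replication reporter with no stimulus; test concentration not given here.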 The following applies: Huh7 HCV replicon, higher = more signal, called active from +8 up or from −8 down. A general note: ATP-based viability assays read luminescence as a measure of living cells.
The nature of test [12]: P. aeruginosa biofilm formation inhibitors, primary screen, PAO1 strain, BacTiter-Glo luminescence, LB-PBS (AID 1144). Conditions: 12 h, higher = more signal.
A short description of test [13]: CREB reporter modulators without forskolin, primary screen, cell-based, PC12, CRE-LacZ reporter, unstimulated (AID 1145). Conditions: no forskolin, luminescence, 4.5 h, higher = more signal, called active from +8 up or from −8 down.
Test [14] can be described thus: CREB reporter modulators under forskolin, primary screen, cell-based, PC12, CRE-LacZ reporter, forskolin-stimulated (AID 1146).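 Also: PC12 cells with 6xCRE LacZ reporter stimulated by forskolin 10 µM; beta-galactosidase reporter signal reflecting CREB driven transcription.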 The following applies: luminescence, 4.5 h, higher = more signal, called active from +8 up or from −8 down.
Test [15] deals with Streptavidin (Streptomyces avidinii) (UniProt P22629). Kind of test: streptavidin binders on small-molecule microarray, primary screen, artefact control for SMM compound annotation, biophysical, 635/667 nm fluorescence (AID 1147).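 Also: signal reflects streptavidin binding to arrayed compounds as a control protein.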 The following applies: streptavidin binding, higher = more signal.
Test [16] can be described thus: small-molecule binders of probe aInhba, primary screen, biochemical, small-molecule microarray, 635/667 nm fluorescence (AID 1148).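 Also: score merges 667nm spot fluorescence with signal-to-noise for antibody binding to printed compounds.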 The following applies: higher = more signal.
The target in test [17] is Torsin-1A (Homo sapiens) (UniProt O14656). Kind of test: torsin A binders from cell lysate, primary screen, small-molecule microarray, wild-type, 635/667 nm (AID 1149). Conditions: COS7 hTOR1A-WT lysate, 635 nm fluorescence, higher = more signal.
For test [18] the target is unchanged. Description: small-molecule binders of mutant TOR1A in lysate, primary screen, cell lysate, small-molecule microarray, COS7 lysate, 635/667 nm fluorescence (AID 1150).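 Also: score pools 667 nm emission and signal to noise measuring lysate protein binding.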 Conditions: COS7 hTOR1A mutant lysate, 635 nm fluorescence, higher = more signal.
Test [19] relates to Sonic hedgehog protein (Shh). Kind of test: small-molecule binders of Shh protein, primary screen, biochemical, small-molecule microarray, 635/667 nm fluorescence (AID 1151).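 Also: Shh protein binding to compounds spotted on small-molecule microarray slides; score combines spot fluorescence intensity with signal-to-noise across triplicate slides.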 Conditions: small-molecule microarray binding, 635 nm fluorescence; higher = more signal.

The structures appear in SMILES notation. Activity calls are given as the source filed them. Unless noted, no rule for the calls is given here.

Sequence of Torsin-1A (Homo sapiens) (O14656 whole entry, looked up): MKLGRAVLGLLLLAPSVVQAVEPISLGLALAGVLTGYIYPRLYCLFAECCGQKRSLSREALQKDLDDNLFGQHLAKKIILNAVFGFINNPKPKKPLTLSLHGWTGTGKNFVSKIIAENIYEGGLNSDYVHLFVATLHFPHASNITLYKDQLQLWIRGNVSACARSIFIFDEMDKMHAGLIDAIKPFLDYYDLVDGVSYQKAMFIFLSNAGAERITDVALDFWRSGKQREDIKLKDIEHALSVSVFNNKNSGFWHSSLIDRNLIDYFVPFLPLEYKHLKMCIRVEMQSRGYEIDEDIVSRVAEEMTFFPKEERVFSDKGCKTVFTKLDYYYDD
Sequence of Fibroblast growth factor 2 (Homo sapiens) (P09038 whole entry, looked up): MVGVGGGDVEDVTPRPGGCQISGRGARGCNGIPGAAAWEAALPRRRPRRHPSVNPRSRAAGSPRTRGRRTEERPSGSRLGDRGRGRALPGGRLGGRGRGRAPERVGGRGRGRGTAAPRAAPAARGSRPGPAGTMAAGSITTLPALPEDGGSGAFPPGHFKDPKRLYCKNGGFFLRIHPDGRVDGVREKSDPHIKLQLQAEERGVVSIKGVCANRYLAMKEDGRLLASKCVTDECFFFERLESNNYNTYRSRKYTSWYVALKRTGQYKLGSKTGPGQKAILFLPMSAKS
Sequence of Follistatin (Homo sapiens) (P19883 whole entry, looked up): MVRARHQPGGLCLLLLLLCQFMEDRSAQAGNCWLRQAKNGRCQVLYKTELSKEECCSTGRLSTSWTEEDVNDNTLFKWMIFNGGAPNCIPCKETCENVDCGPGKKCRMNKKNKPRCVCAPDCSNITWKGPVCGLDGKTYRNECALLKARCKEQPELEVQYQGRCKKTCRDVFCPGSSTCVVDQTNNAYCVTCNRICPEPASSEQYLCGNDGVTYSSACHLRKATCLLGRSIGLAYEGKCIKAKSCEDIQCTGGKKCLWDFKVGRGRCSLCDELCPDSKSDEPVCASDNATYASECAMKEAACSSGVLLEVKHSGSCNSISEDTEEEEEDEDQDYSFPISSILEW
Sequence of Focal adhesion kinase 1 (Homo sapiens) (Q05397 whole entry, looked up): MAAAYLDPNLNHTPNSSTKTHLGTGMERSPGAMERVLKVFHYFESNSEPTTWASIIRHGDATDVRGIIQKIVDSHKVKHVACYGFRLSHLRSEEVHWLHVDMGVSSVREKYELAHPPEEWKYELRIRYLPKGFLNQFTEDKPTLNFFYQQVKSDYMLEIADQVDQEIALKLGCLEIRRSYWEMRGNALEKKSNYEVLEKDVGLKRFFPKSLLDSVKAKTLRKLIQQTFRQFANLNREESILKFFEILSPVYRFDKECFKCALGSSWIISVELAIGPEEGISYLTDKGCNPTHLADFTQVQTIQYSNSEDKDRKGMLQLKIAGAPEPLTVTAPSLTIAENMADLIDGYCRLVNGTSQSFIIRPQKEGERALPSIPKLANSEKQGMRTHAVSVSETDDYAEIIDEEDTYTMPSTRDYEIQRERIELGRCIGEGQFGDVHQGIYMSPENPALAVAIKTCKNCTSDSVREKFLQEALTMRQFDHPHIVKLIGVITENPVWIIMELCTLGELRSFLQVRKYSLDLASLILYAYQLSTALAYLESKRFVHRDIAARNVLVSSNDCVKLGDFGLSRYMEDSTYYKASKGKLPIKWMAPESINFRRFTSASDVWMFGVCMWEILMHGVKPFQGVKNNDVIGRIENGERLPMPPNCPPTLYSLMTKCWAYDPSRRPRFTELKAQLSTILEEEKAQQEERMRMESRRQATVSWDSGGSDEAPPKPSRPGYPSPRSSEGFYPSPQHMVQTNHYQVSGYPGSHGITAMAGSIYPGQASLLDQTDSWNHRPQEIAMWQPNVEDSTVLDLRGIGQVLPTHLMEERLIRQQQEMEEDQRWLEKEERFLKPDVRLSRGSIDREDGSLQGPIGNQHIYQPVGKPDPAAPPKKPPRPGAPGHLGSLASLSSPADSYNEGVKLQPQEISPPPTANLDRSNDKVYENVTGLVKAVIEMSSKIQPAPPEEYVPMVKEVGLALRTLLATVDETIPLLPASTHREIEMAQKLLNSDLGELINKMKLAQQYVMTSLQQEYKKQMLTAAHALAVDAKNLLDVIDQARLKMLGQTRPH
Sequence of Streptavidin (Streptomyces avidinii) (P22629 whole entry, looked up): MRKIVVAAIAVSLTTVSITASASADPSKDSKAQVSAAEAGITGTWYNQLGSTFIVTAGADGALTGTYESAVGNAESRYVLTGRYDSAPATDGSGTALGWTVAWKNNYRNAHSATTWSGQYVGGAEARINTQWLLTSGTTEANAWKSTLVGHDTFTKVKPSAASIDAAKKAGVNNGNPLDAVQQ
Sequence of Luciferin 4-monooxygenase (Photinus pyralis) (P08659 whole entry, looked up): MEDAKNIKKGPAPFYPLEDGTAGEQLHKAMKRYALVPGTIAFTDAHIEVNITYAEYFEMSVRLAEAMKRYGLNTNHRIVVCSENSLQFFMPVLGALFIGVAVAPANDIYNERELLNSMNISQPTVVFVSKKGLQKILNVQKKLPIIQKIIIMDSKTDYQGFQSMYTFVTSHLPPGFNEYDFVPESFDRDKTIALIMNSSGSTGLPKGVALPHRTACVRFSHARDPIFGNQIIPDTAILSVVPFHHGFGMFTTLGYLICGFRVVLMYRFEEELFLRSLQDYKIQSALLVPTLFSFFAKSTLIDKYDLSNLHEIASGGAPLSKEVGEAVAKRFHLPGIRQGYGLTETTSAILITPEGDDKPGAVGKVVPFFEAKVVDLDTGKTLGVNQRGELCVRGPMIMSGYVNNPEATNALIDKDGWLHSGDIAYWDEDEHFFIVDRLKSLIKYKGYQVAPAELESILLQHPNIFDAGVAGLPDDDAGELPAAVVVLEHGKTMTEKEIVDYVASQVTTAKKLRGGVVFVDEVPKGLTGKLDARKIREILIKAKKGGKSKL

Consider `CN(C)C(=O)[C@@]1(Cc2ccccc2)N=C(c2ccc(OCCCO)cc2)O[C@H]1c1ccccc1N=[N+]=[N-]`, for which the composite z-score in test [1] is 2.01; in [2], 1.25; in test [3], 0.978; in test [4], 1.01; in test [5], 1.34; in [6] it was 0.249. Besides, the composite z-score was determined as 0.623 with Lefty1; 0.382 in test [8]; 0.762 in test [10]; 1.5 in [15]; 0.086 in test [16]; 0.697 with Torsin-1A (Homo sapiens) [17]. In addition, the composite z-score in the test with Torsin-1A (Homo sapiens) [18] was 0.505; in [19], -0.346. For the same compound, the z-score in test [7] was -0.631; in [9], -6.45 (inactive); in test [11], -4.47 (inactive); in [12] it was -1.05 (inactive); in test [13], 0.115 (inactive); in test [14] it was -2.09 (inactive).

With `COc1ccc(C(O)C2C=CC3C(=O)NC(=O)C3N2Nc2ccccn2)c2ccccc12` (stereo not given), the composite z-score was 0.516 in test [1]; -0.609 in test [2]; -0.106 in test [3]; 0.0992 in test [4]; 0.488 in [5]; 0.524 in [6]. In addition, the composite z-score with Lefty1 was -0.0665; in test [8], 0.788; in test [10], 0.0373; in [15], -0.0105; in [16], -0.0791; with Torsin-1A (Homo sapiens) [17], 0.239. Further, the composite z-score in the test with Torsin-1A (Homo sapiens) [18] was -0.274; in [19], 0.448. Moreover, the z-score in test [7] is -1.15; in test [9], -1.46 (inactive); in [11], 1.04 (inactive); in test [12] it was -0.507 (inactive); in test [13], -0.133 (inactive); in test [14] it was 0.214 (inactive).

With `C=CC[C@@]1(C(N)=O)N=C(c2ccc(OCCCO)cc2)O[C@@H]1c1ccccc1CN=[N+]=[N-]`, the composite z-score is 2.78 in test [1]; 1.17 in test [2]; -0.111 in [3]; 0.968 in test [4]; 1.08 in test [5]; 0.107 in test [6]. Further, the composite z-score in the test with Lefty1 was -0.344; in test [8], 1.52; in test [10], 0.186; in [15], 0.456; in test [16], 0.233; with Torsin-1A (Homo sapiens) [17], 0.183. The composite z-score with Torsin-1A (Homo sapiens) [18] is 0.0254; in test [19] it was -0.776. The z-score in [7] is -0.95; in test [9], -1.35 (inactive); in [11], -3.34 (inactive); in test [12] it was -0.58 (inactive); in test [13] it was 1.8 (inactive); in test [14], -1.35 (inactive).

On to `COCCOC(=O)N1C(=O)[C@@]2(c3cc(C#Cc4ccc(OC)cc4)ccc31)[C@H](C(N)=O)[C@H]1C(=O)O[C@H](c3ccccc3)[C@H](c3ccccc3)N1[C@@H]2c1ccccc1OCCO`, for which the composite z-score stood at 2.24 in test [1]; 1.21 in test [2]; 0.861 in test [3]; 1 in test [4]; 1.3 in test [5]; 1.42 in test [6]. Moreover, the composite z-score was found to be 1.58 with Lefty1; 0.901 in test [8]; 0.753 in [10]; 0.784 in test [15]; 0.398 in [16]; 0.666 in the test with Torsin-1A (Homo sapiens) [17]. For the same compound, the figures for the composite z-score (with Torsin-1A (Homo sapiens) [18]; in [19]) were 1.81 and 1.66, respectively. Moreover, the z-score in test [7] was -1.47; in test [9], 0.0449 (inactive); in [11], -3.77 (inactive); in [12], -0.438 (inactive); in test [13], -0.168 (inactive); in [14], -0.134 (inactive).

For the compound `C=C(CCCC)C(=O)CC[C@H](OC(=O)c1cccnc1)c1ccccc1OCCO`, the composite z-score in [1] is 0.984; in test [2], -0.513; in [3], 0.0467; in test [4], -0.633; in test [5], 0.537; in test [6], 1.32. Besides, the composite z-score in the test on Lefty1 was 0.785; in [8], 0.14; in test [10], 0.218; in test [15] it was -0.423; in test [16], -0.128; with Torsin-1A (Homo sapiens) [17], 1.07. For the same compound, the figures for the composite z-score (with Torsin-1A (Homo sapiens) [18]; in test [19]) were 0.218 and 0.552, respectively. For the same compound, the z-score is 1.08 in [7]; -0.288 (inactive) in test [9]; -2.15 (inactive) in [11]; -0.0162 (inactive) in [12]; 2.21 (inactive) in test [13]; 1.94 (inactive) in [14].
